Test results published in PubChem BioAssay AID493056 (National Center for Advancing Translational Sciences (NCATS), 2011).
Hit rate of the full screen: of about 360,000 compounds, about 2,400 (0.67%) were called active. No stated cut-off is given here; in the data, active means enhancement above about 30%; inactive means the rest. The list comes from a sample in which actives are over-represented; it also holds similar structures and randomly drawn compounds.

biological target: Thyrotropin-releasing hormone receptor (Homo sapiens) (UniProt P34981); experiment: qHTS for Small Molecule Agonists and Allosteric Enhancers of Human TRH Receptor: Primary Screen for Enhancers; details: TRHR cells, fluo-8 calcium fluorescence, EC20 TRH enhancement; at 2 µM; stronger effect = higher value; further: 0% is about no effect
How it was run: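 TRHR-expressing cells loaded with fluo-8 calcium dye were read kinetically (ex 480/em 530) during compound addition, then stimulated with an EC20 of TRH (10 nM final). Enhancement of the Gq-mediated intracellular calcium response was scored.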

Chain of Thyrotropin-releasing hormone receptor (Homo sapiens) (P34981 whole entry, looked up): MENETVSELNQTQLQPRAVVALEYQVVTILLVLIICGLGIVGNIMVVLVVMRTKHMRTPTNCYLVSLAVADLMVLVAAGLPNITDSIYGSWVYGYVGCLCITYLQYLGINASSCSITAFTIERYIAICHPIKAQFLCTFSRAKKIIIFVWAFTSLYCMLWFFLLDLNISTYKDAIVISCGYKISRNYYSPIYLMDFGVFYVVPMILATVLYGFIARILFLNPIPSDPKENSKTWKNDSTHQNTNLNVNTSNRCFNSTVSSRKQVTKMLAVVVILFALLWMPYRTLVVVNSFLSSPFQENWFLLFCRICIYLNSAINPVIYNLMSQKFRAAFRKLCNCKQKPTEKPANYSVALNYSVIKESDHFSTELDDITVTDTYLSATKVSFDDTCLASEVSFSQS

enhancement, inactive:
CC(CCCc1ccccc1)NC(=O)c1nn(-c2ccc(Cl)cc2)nc1CO (centres undefined) -3.71%
CN(C)S(=O)(=O)c1cccc(NC(=O)COc2ccc3ccccc3c2)c1 -1.36%
COc1ccc(NC(=O)CC2SC(N3CCCCC3)=NC2=O)cc1OC (centres undefined) 1.49%
Cn1nnnc1Sc1ncnc2scc(-c3ccccc3[N+](=O)[O-])c12 -1.81%
COc1cc(OC)c(NC(=O)c2cnc(N3CCCC3)nc2C)cc1Cl 0.561%
Cc1ccc(C)c(NC(=O)C2CCCN(S(=O)(=O)c3cn(C)cn3)C2)c1 (centres undefined) 12.8%
CN(C)S(=O)(=O)c1ccc(C(=O)N(Cc2cccnc2)c2nc3c(F)cc(F)cc3s2)cc1 -9.57%
Cc1nc2nc(NCc3cccc(Br)c3)[nH]n2c(=O)c1Cc1ccccc1 2.4%
COc1ccc(CNC(=O)c2cc3cccc(OC)c3oc2=O)cc1 5.25%
Cc1cc2c(s1)c1cnn(Cc3c(F)cccc3Cl)c(=O)c1n2C 10.5%
Cc1cccc(CC(=O)Nc2cccc(-c3cn4cccnc4n3)c2)c1 -2.19%
Cc1c(C(=O)Nc2cccc(Cl)c2)oc2ccc(S(=O)(=O)N3CCOCC3)cc12 -6.24%
COc1cccc(-c2cc(C(=O)Nc3ccc(C)cc3)[nH]n2)c1 -0.168%
CCOC(=O)c1nn(-c2cccc(C)c2)cc1C(=O)c1ccccc1 11%
CCCCN(C(=O)C(CCSC)N1C(=O)c2ccccc2C1=O)c1c(N)n(CCC)c(=O)[nH]c1=O (centres undefined) -0.146%
CCn1c2ccccc2c2nnc(SCC(=O)O)nc21 -1.5%
Nn1c(SCC(=O)Nc2nccs2)nnc1-c1ccco1 4.24%
Cc1cc(Cl)ccc1OCC(=O)N(Cc1ccc(N(C)C)cc1)C1CCS(=O)(=O)C1 (centres undefined) -2.26%
N#CN1CCC(NS(=O)(=O)c2cccc(F)c2)C1 (centres undefined) -3.49%
CCOC(=O)c1ccc(N2C(=O)c3[nH]nc(-c4ccccc4)c3C2c2ccc(C(C)C)cc2)cc1 (centres undefined) 7.37%
CC(C)Cn1c(N)c(C(=O)COC(=O)CN2C(=O)C3CC=CCC3C2=O)c(=O)n(C)c1=O (centres undefined) 0.142%
O=C(c1ccc(OC2CCN(C/C=C/c3ccc(F)cc3)CC2)cc1)N1CCCCC1 0.691%
Cc1nc(NC(=O)CN(C)S(=O)(=O)c2ccc(Cl)cc2)sc1C 4.55%
Cc1ccc(-n2nc(CO)c(C(=O)NCCc3ccccc3)n2)cc1 -1.1%
Cn1c(C(=O)N2CCC(C(=O)N3CCN(c4ccccc4)CC3)CC2)cc2sccc21 0.218%
CCC[C@@H]1C[C@@]1(CCC)[C@@H](NC(=O)c1ccccc1)c1ccc(C(=O)OC)cc1 -1.9%
CCOC(=O)c1sc(NC(=O)/C=C/c2ccc(C(C)C)cc2)c(C(=O)OCC)c1C 0.66%
CCOC(=O)N1CCC(NC(=O)c2cnn(-c3cccc(C)c3)c2C2CCN(C(=O)OC(C)(C)C)CC2)CC1 5.75%
COc1cc(NC(=O)c2noc3c2CSc2ccccc2-3)cc(OC)c1OC 4.94%
CCOc1ccc(N(CC)C(=O)c2noc3c2COc2ccc(C)cc2-3)cc1 -7.18%
N#CN1CCC(NC(=O)c2ccc(F)cc2)CC1 1.17%
CCOC(=O)CNC(=O)c1cc2c(=O)n3cccc(C)c3nc2s1 -2%
COc1ccc(CCN2C(=O)c3oc4cc(C)cc(C)c4c(=O)c3C2c2ccccc2F)cc1OC (centres undefined) -0.372%
CC1Cc2cc(S(=O)(=O)CCC(=O)NCc3ccc(Cl)cc3)ccc2N1C(=O)C1CC1 (centres undefined) 3.17%
CCc1ccccc1NC(=O)CSc1nc(C)c(C(=O)Nc2ccccc2)c(-c2ccc(Cl)cc2)c1C#N -0.268%

enhancement, active:
Cc1ccc(C(=O)Nc2ccc(OCc3cc(=O)n4c(C)csc4n3)cc2)cc1 44.4%
Cc1ccc(C)c(NC(=O)CCC(=O)NNC(=O)c2cccs2)c1 30%
COc1ccc(NC(=O)CSc2nc3ccccc3[nH]2)cc1 39.7%
O=c1[nH]n2c(=O)c3c([nH]c2c1N=Nc1ccccc1)CCC3 31.1%
Cc1c(/C=N\NC(=O)c2cc3ccccc3o2)c2ccccc2n1C 44.3%
CCOC(=O)c1ccc(COC(=O)CCc2nc(-c3ccccc3)c(-c3ccccc3)o2)cc1 31.7%
CCCCOc1ccc(C(=O)Nc2cccc(-c3nc4ccccc4o3)c2C)cc1 36%
O=C1C(=O)N(CCCO)C(c2ccccc2)/C1=C(\O)c1ccc(Br)cc1 (centres undefined) 46.2%
CCc1ccc(S(=O)(=O)N/N=C\c2ccc([N+](=O)[O-])o2)cc1 49.5%
